Reference: PubChem BioAssay AID1159580 (chemical genetic matrix, 2015)
Where “and” joins values, the source holds several entries; their conditions need not be identical. Equal values may be shown once. Hit rate of the full screen: of about 5,500 compounds, about 2,000 (36%) were called active. Not shown: some 18% with an inconclusive outcome. Cut-off read from the data, not from the text of the source: active = normalized growth mostly below about 0.91 (no sharp cut-off); inconclusive = no clear call, values can overlap the other calls; inactive = mostly above about 0.92. Some of the results follow.

Assay: chemical genetic growth profiling, strain panel (AID 1159580);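 note: tested at 20 µM; growth read once vehicle control cultures reached saturation at 30 °C; 1 = growth at the plate median or of vehicle wells; lower values mean less growth of the strain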
Details: S. cerevisiae deletion strains, growth OD

Measured: normalized growth

COc1cccc2c1cc([N+](=O)[O-])c1c(C(=O)O)cc3c(c12)OCO3
inactive: locus YAL021C, strain ccr4, stronger effect = lower value 1.01 | locus YAL026C, strain drs2, stronger effect = lower value 1.02 | locus YAL030W, strain snc1, stronger effect = lower value 1.02 | locus YBL061C, strain skt5, stronger effect = lower value 1.02 | locus YBR009C, strain hhf1, stronger effect = lower value 1.03 | locus YBR021W, strain FUR4, stronger effect = lower value 0.991 | locus YBR023C, strain chs3, stronger effect = lower value 1.02 | locus YBR171W, strain sec66, stronger effect = lower value 1.05 | locus YBR229C, strain ROT2, stronger effect = lower value 1.01 | locus YBR231C, strain swc5, stronger effect = lower value 1.03 | locus YBR279W, strain paf1, stronger effect = lower value 1.02 | locus YCL011C, strain gbp2, stronger effect = lower value 1.03 | locus YCL016C, strain dcc1, stronger effect = lower value 1.02 | locus YCL029C, strain bik1, stronger effect = lower value 1.02 | locus YCL061C, strain MRC1, stronger effect = lower value 1.02 | locus YCL069W, strain vba3, stronger effect = lower value 1.02 | locus YCR088W, strain abp1, stronger effect = lower value 1.02 | locus YDL005C, strain med2, stronger effect = lower value 1.04 | locus YDL035C, strain GPR1, stronger effect = lower value 1.01 | locus YDL040C, strain nat1, stronger effect = lower value 1 | locus YDL074C, strain BRE1, stronger effect = lower value 1.04 | locus YDL101C, strain DUN1, stronger effect = lower value 1.03 | locus YDL134C, strain PPH21, stronger effect = lower value 1.01 | locus YDL185W, strain tfp1, stronger effect = lower value 1 | locus YDL192W, strain arf1, stronger effect = lower value 1.04 | locus YDR001C, strain nth1, stronger effect = lower value 1.02 | locus YDR069C, strain doa4, stronger effect = lower value 1.02 | locus YDR101C, strain arx1, stronger effect = lower value 1.03 | locus YDR137W, strain rgp1, stronger effect = lower value 1.03 | locus YDR150W, strain NUM1, stronger effect = lower value 1.02 | locus YDR159W, strain sac3, stronger effect = lower value 1.04 | locus YDR162C, strain NBP2, stronger effect = lower value 1.03 | locus YDR195W, strain ref2 1 | locus YDR297W, strain sur2, stronger effect = lower value 1.03 | locus YDR318W, strain mcm21, stronger effect = lower value 1.02 | locus YDR334W, strain swr1, stronger effect = lower value 1.02 | locus YDR335W, strain msn5, stronger effect = lower value 1.02 | locus YDR388W, stronger effect = lower value 1.02 | locus YDR392W, strain spt3, stronger effect = lower value 0.971 | locus YDR502C, strain sam2, stronger effect = lower value 1.01 | locus YEL003W, strain gim4, stronger effect = lower value 1.03 | locus YEL037C, strain rad23, stronger effect = lower value 1.02 | locus YEL061C, strain CIN8 (second series), stronger effect = lower value 1.02 | locus YEL061C, strain CIN8, stronger effect = lower value 1.01 | locus YER015W, strain faa2, stronger effect = lower value 1.02 | locus YER016W, strain bim1, stronger effect = lower value 1.02 | locus YER110C, stronger effect = lower value 1.01 | locus YER111C, strain swi4, stronger effect = lower value 1.03 | locus YER155C, strain BEM2 (second series), stronger effect = lower value 1.03 | locus YER155C, strain BEM2, stronger effect = lower value 1.01 | locus YER167W, strain BCK2, stronger effect = lower value 0.999 | locus YFR010W, strain ubp6, stronger effect = lower value 1.02 | locus YGL078C, strain dbp3, stronger effect = lower value 0.997 | locus YGL086W, strain mad1, stronger effect = lower value 1.03 | locus YGL167C, strain pmr1, stronger effect = lower value 1.04 | locus YGL173C, strain kem1, stronger effect = lower value 1.04 | locus YGL227W, strain vid30, stronger effect = lower value 1.02 | locus YGL240W, strain doc1, stronger effect = lower value 1.03 | locus YGL248W, strain PDE1, stronger effect = lower value 1.01 | locus YGL253W, strain hxk2, stronger effect = lower value 1.01 | locus YGR135W, strain pre9, stronger effect = lower value 0.994 | locus YGR229C, strain SMI1, stronger effect = lower value 1.02 | locus YGR252W, strain gcn5, stronger effect = lower value 0.906 | locus YHR013C, strain ard1, stronger effect = lower value 1.02 | locus YHR027C, strain rpn1, stronger effect = lower value 1.02 | locus YHR030C, strain SLT2, stronger effect = lower value 1.01 and 0.92 | locus YHR079C, strain IRE1 (second series), stronger effect = lower value 1.01 | locus YHR079C, strain IRE1, stronger effect = lower value 0.914 | locus YHR094C, strain hxt1, stronger effect = lower value 1.02 | locus YHR129C, strain ARP1, stronger effect = lower value 1.01 | locus YHR142W, strain chs7, stronger effect = lower value 1.01 | locus YHR200W, strain rpn10, stronger effect = lower value 1.02 | locus YIL066C, strain RNR3, stronger effect = lower value 1.02 | locus YIL073C, strain SPO22, stronger effect = lower value 1.03 | locus YIL125W, strain kgd1, stronger effect = lower value 0.995 | locus YIR030C, strain dcg1, stronger effect = lower value 1.02 | locus YJL092W, strain hpr5, stronger effect = lower value 1.02 | locus YJL095W, strain BCK1 (second series), stronger effect = lower value 1.01 | locus YJL095W, strain BCK1, stronger effect = lower value 1.04 and 0.987 | locus YJL115W, strain asf1, stronger effect = lower value 1.02 | locus YJL129C, strain trk1, stronger effect = lower value 1.03 | locus YJL134W, strain LCB3, stronger effect = lower value 1.02 | locus YJL154C, strain vps35, stronger effect = lower value 1.02 | locus YJL164C, strain tpk1, stronger effect = lower value 0.991 | locus YJL166W, strain qcr8, stronger effect = lower value 1.02 | locus YJL168C, strain set2, stronger effect = lower value 1.01 | locus YJL187C, strain SWE1 (second series), stronger effect = lower value 1.03 | locus YJL187C, strain SWE1, stronger effect = lower value 1.02 | locus YJR043C, strain POL32, stronger effect = lower value 1.01
